Bioassay records deposited in PubChem BioAssay by National Center for Advancing Translational Sciences (NCATS).
TDP1 cell noCPT – qHTS for Inhibitors of human tyrosyl-DNA phosphodiesterase 1 (TDP1): qHTS in cells in absence of CPT. DT40 Tdp1-/- hTDP1 cells, no CPT, ATP luminescence, 48 h. Potency, µM (top dose mostly 46.2 µM), usual class: inhibitors. 15% of 420,000 active; also: nearly all actives have a fitted effect of over 55% in size
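Cells were dispensed at 400 per well, compounds added by pin tool, plates incubated ≥48 hr at 37 °C, then CellTiter-Glo added for 30 min at room temperature before luminescence reading. Line: DT40 Tdp1-/- complemented with hTDP1; camptothecin omitted.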
HT1080NT lethal – qHTS for induction of synthetic lethality in tumor cells producing 2HG: qHTS for the HT-1080-NT fibrosarcoma cell line | HT-1080-NT fibrosarcoma viability, CellTiter-Glo ATP luminescence, 48 h | Potency, µM (highest dose often 46.1 µM), usual class: cytotoxic | 1.6% of 360,000 active | AID 686970, 2013;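 also: NT is the 2HG producing partner of a matched IDH1 knockdown line; nearly all actives have a fitted effect of over 55% in size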
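Toxicity toward the 2HG-producing NT line was scored as %Activity, normalised to DMSO and no-cell wells, from CellTiter-Glo luminescence after 48 hours' treatment.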
TGFb SMAD3 inh – qHTS for Inhibitors of TGF-b; HepG2 CAGA-GFP TGF-b/SMAD3 reporter, GFP fluorescence, 18 h; TGF-beta stimulated, 500 pg/mL final; AID 588855, 2011; Potency, µM (doses to about 46.1 µM), actives largely listed as inhibitors; 1.2% of 410,000 active; also: nearly all actives have a fitted effect of over 65% in size
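Cell-based qHTS in HEPG2 carrying a CAGA-GFP Smad reporter; compounds added before 500 pg/mL final TGF-beta, 18 h incubation at 37 degrees C, GFP fluorescence quantified per cell by imaging cytometry.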
HepG2 tox – qHTS for Inhibitors of TGF-b: Cytotox Counterscreen; Potency, µM (top dose mostly 46.1 µM), usual class: cytotoxic; AID 588856, 2011; 0.76% of 410,000 active; HepG2 CAGA-GFP viability, ATP luminescence, 18 h
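HepG2 CAGA-GFP cells (1000/well, DMEM with 1% FBS) received compound, then TGF-beta at 500 pg/mL final, and were incubated 18 hours at 37 degrees C. Viability was read by CellTiter-Glo luminescence. Media-only wells were set as complete cell-killing and DMSO as no toxicity.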
TDP1 cell CPT – qHTS for Inhibitors of human tyrosyl-DNA phosphodiesterase 1 (TDP1): qHTS in cells in presence of CPT; chicken DT40 Tdp1-/-;hTDP1 cells + 20 nM CPT, ATP luminescence, 48 h; Potency, µM (top dose mostly 46.2 µM), usual class: inhibitors; 12% of 420,000 active; AID 686979, 2013; also: nearly all actives have a fitted effect of over 55% in size
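Chicken DT40 Tdp1-/- cells complemented with human TDP1, 400 cells/well, exposed to compounds plus 20 nM camptothecin for at least 48 h at 37 C; viability read as ATP content by CellTiter-Glo luminescence.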
HT1080 IDH1KD tx – qHTS for induction of synthetic lethality in tumor cells producing 2HG: qHTS for the HT-1080-IDH1KD cell line; AID 686971, 2013; 2% of 360,000 active; HT-1080 IDH1 knockdown viability, ATP luminescence, 48 h; Potency, µM (top dose mostly 46.1 µM), most hits filed as cytotoxic
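After a 2 h attachment period, IDH1KD HT-1080 cells took pin-transferred compound for 48 h at 37 °C; ATP-based luminescence after 10 min room-temperature reagent incubation reported viability.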
A number is an active result; – = inactive; ? = inconclusive; · = no result shown; [ ] = dose if it differs, or a comment. Most compounds without a hit are left out; they make up all but 17% or so of the library. Calls follow the shape of the dose curve; as a rule, active = well fitted curve in the direction sought with a large enough effect; inconclusive = small, poorly fitted or top-dose-only effect, or another doubt; inactive = no such curve, though single readings can be large; an effect the other way counts as inactive or inconclusive.

SMILES | TDP1 cell noCPT | HT1080NT lethal | TGFb SMAD3 inh | HepG2 tox | TDP1 cell CPT | HT1080 IDH1KD tx
COC(=O)c1cc(C(=O)OCC(=O)NCc2ccc3c(c2)OCO3)cc([N+](=O)[O-])c1 | – | – | – | – | – | –
O=c1c(CCc2ccccc2)nc2cnc(Oc3ccccc3)nc2n1C[C@H]1CCCO1 | 18µM | · | · | · | ? | ·
COc1ccc(/C=C2\SC(=S)N(CCCC(=O)Nc3ccc(C(=O)O)cc3)C2=O)cc1OC | – | – | – | – | – | –
COc1ccccc1Nc1nc2c(S(=O)(=O)c3ccc(C(C)C)cc3)nnn2c2ccsc12 | – | · | ? | – | – | ·
CCc1cc2c(=O)c(-c3cnn(-c4ccccc4)c3)c(C)oc2c(CN2CCCCC2)c1O | 26µM | ? | – | – | ? | ?
CCC(C)c1ccccc1OCC(=O)Nc1ccc(S(=O)(=O)Nc2cc(C)on2)cc1 (configuration not stated) | – | · | – | – | – | ·
CSCCC(NC(=O)c1ccc(Cl)c([N+](=O)[O-])c1)C(=O)N1CCN(C/C=C/c2ccccc2)CC1 (configuration not stated) | ? | – | – | – | 18µM | –
Cc1cc(C)n2c(Nc3ccccc3)c(-c3ccc(C)o3)nc2n1 | ? | – | · | · | ? | –
Brc1ccc(C2Nc3cccc4cccc(c34)N2)s1 | ? | – | – | – | 21µM | –
Cc1ccc(Cl)cc1N1CCN(C(=O)C2CCCN(Cc3nc(-c4cccc(Cl)c4)oc3C)C2)CC1 (configuration not stated) | ? | · | – | – | ? | ·
Cc1cc(C)c2c(CC(=O)Nc3ccc(S(=O)(=O)N4CCCC(C)C4)cc3)coc2c1 (configuration not stated) | 23.1µM | · | ? | – | ? | ·
COc1ccc2cc(C(N)=O)c(=Nc3ccc(C)cc3)oc2c1 | 8.2µM | – | – | – | – | –
Cc1ccc(S(=O)(=O)N2CCC(C(=O)OCC(=O)N3CC(C)CC(C)C3)CC2)cc1C (configuration not stated) | – | – | – | – | – | –
Cc1ccccc1-c1nnc(CN2CCC(C)CC2)o1 | – | – | – | – | – | –
CN1CCN(C(=O)C2CCC(=O)N(Cc3cccc(C(F)(F)F)c3)C2)CC1 (configuration not stated) | ? | – | – | – | – | –
CSCC[C@H](NC(=O)[C@H](Cc1ccccc1)NC[C@@H](NC[C@@H](N)CS)C(C)C)C(=O)O | ? | · | · | · | – | ·
CCOC(=O)N1CCN(S(=O)(=O)N2CCCC(C(=O)NCCCN3CC(C)CC(C)C3)C2)CC1 (configuration not stated) | – | – | – | – | – | –
COc1ccccc1-c1ccnc(-n2ncc(C(=O)NCCc3cccnc3)c2C)n1 | – | · | · | · | –[9.04 µM] | ·
CC1(C)CC(=O)C(/C=N/n2cnc3ccccc3c2=O)=C(O)C1 | – | – | – | – | – | –
O=S1(=O)NC(CC2=CCCCC2)C2CCCCC2O1 (configuration not stated) | – | – | – | – | 7.3µM | –
O=[N+]([O-])c1cccc2ccc(/C=C/c3ccc(C(F)(F)F)cc3)nc12 | ? | – | – | – | ? | –
CC(C)(C)NC(=O)CCN(/N=C/c1ccccc1O)C1=NS(=O)(=O)c2ccccc21 | 14.6µM | – | – | – | 20.6µM | –
CCCc1c(C(=O)N/N=C/c2ccncc2)nnn1-c1nonc1N | – | – | – | – | – | –
CC(C)(C)c1ccc(S(=O)(=O)NCC(=O)N2CCCC2)cc1 | – | – | – | – | – | –
Nc1ccccc1Oc1ccc2ccccc2c1 | ? | – | 16µM | – | – | –
Cc1oc2c(cc(NS(=O)(=O)c3ccc(C(C)C)cc3)c3ccccc32)c1C(=O)OCc1ccccc1 | ? | · | – | – | 21µM | ·
Cc1cccc(N2C(=O)/C(=C\c3ccc(C(=O)O)cc3)c3ccccc3C2=O)c1 | ? | – | – | – | 18µM | –
COc1ccccc1-c1cccc([C@@H]2C[C@H]3[C@H](CON3C)CN2C(=O)CCc2ccccc2)c1 | ? | – | – | – | 18.4µM | –
